# KDM5B inhibitor: KDM5B demethylase inhibition; Potency, µM (top dose mostly 57.7 µM), hits mostly inhibitors; 2.6% of 220,000 active; KDM5B demethylase, FDH-coupled NADH fluorescence (FDH is formaldehyde dehydrogenase); AID 1347165; Q9UGL1; active means well fitted inhibition curve with a large enough effect; further: 0% is about no effect; nearly all actives have a fitted effect of over 70% in size
#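 Coupled FDH/NAD⁺ fluorescence readout. KDM5BΔAP 200 nM final; compound titration, 10 min RT preincubation; substrate mix 12.5 µM H3K4me3, 25 µM 2-OG, 50 µM Fe(II), 100 µM ascorbate, 0.25 mM NAD⁺, 0.25 U/mL FDH; ΔRFU over 30 min.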
# * marks the source's active call; other numbers are inactive results; i = inactive. This excerpt belongs to a sample that is enriched for hits. Potency means the concentration at half of the fitted maximal effect.
SMILES,KDM5B inhibitor
OC[C@@H](O)CNc1nccc(C2(c3ccccc3Cl)CCNCC2)n1,i
COc1ccccc1N1CCN(C(=O)Cn2ncc3ccsc3c2=O)CC1,i
CCCN(CC#N)CC(=O)NC(=O)NCc1ccccc1,i
CC(C)Cc1noc(CN2CCN(c3cccc(F)c3C#N)CC2)n1,i
Cc1nn2c(c1-c1ccccc1Oc1ccccc1)N(Cc1ccc(C(=O)O)cc1)CCC2,35.5µM*
COc1cccc(NC(=O)CCc2c(C)c3ccc(C)cc3oc2=O)c1,i
CC(NC(=O)c1cccc(F)c1)C12CC3CC(CC(C3)C1)C2 (stereo not drawn),i
CC1(CNc2ccccc2)COc2ccc(C(=O)NCc3cccnc3)cc2N1 (stereo not drawn),i
Cn1c(=O)[nH]c(=O)c2c1nc(SCCO)n2Cc1cccc(Br)c1,i
Cc1nc(CC(=O)NCc2ccc3[nH]c(-c4ccc(F)cc4)c(C)c3c2)cs1,31.6µM*
Nc1nc2c(s1)C(c1cccc(F)c1)CC(=O)N2 (stereo not drawn),i
CN1c2cccnc2CN(Cc2ccccn2)CC[C@H]1CO,i
COC(=O)c1ccc(C2C(C#N)=C(N)Oc3n[nH]c(-c4ccc(OC)cc4)c32)cc1 (stereo not drawn),i
COC[C@@H]1CN(C(=O)c2ccc3[nH]ccc3c2)C[C@H]1c1nc(C)no1,i
Cc1ccc(C(=O)NC2CCN(c3cc(C(F)(F)F)ncn3)CC2)cc1,i
CN1CCN(C(NC(=O)c2cccs2)C(=O)c2ccccc2)CC1 (stereo not drawn),i
CCN(CC)S(=O)(=O)c1ccc(NS(=O)(=O)c2ccc3ccccc3c2)cc1,i
CN(C)C(=O)c1nc(-c2ccc(Cl)nc2)c2cnccn12,i
CN1CCN(C)c2cc(-c3ccc(N4CCOCC4)cc3)ncc2C1,39.8µM*
COCCNC(=O)c1ccc2c(c1)N(C)C(CC(=O)N1CCCOCC1)CO2 (stereo not drawn),31.6µM*
CC(=O)c1cc(F)c(N2CCN(C(=O)c3cccc(F)c3)CC2)cc1C,i
CNC(=O)CCNc1c(-c2cccc(F)c2)nc2cnccn12,28.2µM*
O=c1ncn(CC2CC2)c2ccc(-c3ccc(F)cc3)nc12,35.5µM*
S=C(N/N=C1/CC2C=CCC12)NC1CCCCC1 (stereo not drawn),i
CN(C)C(CNC(=O)CCc1ncc(-c2ccc(F)cc2F)o1)c1ccco1 (stereo not drawn),i
SMILES,KDM5B inhibitor
CCc1ccc(CN(C(=O)c2cc(=O)c3cc(Cl)ccc3o2)C2CCS(=O)(=O)C2)cc1 (stereo not drawn),i
O=C1N(CCc2ccccc2)c2ccccc2C12CCN(CC1CC1)C2 (stereo not drawn),i
Cc1cc(C)cc(C(=O)NCc2nnc3ccc(-c4ccccc4)nn23)c1,25.1µM*
CC(C)CCn1c(N2CCN(Cc3ccccc3Cl)CC2)nc2c1c(=O)[nH]c(=O)n2C,i
Cc1oc2ccn(Cc3cccc(F)c3)c(=O)c2c1C(=O)NCc1cccc(F)c1,i
Cc1c(-c2ccccc2F)[nH]c2ccc(CNC(=O)CCn3cnnc3)cc12,31.6µM*
COc1ccc(CC(=O)OCC(=O)c2ccc3c(c2)OCCCO3)cc1,i
CC(C)c1ccccc1NC(=O)Cn1ccn2nc3c(c2c1=O)CCCCC3,i
COc1cccc(CN2CCCCCNC(=O)[C@@H]3CCC[C@@H]32)c1,20µM*
C[C@H](O)c1onc(-c2ccccc2)c1C(=O)N1CCOCC1,i
CC(C)NC(=O)CNC(=O)c1nc(-c2cccc3[nH]ccc23)no1,i
CC(C)NC(=O)c1ccc2c(c1)N(Cc1cccc(Cl)c1)C(=O)c1ccccc1S2=O (stereo not drawn),i
CC(C)CNC(=O)c1ccc2c(c1)C1(CCN(C)C1)CN2CC1CC1 (stereo not drawn),35.5µM*
Cc1ccc(C(=O)NCCc2nnc3ccc(N4CCCC4)nn23)cc1,i
Cn1cc(-c2cnc3[nH]cc(CC(=O)Nc4cccnc4)c3c2)cn1,39.8µM*
Cc1ccc(SC(C)C(=O)NC(C)(C#N)C(C)C)cc1C (stereo not drawn),i
COc1ccc(CC(=O)N2CCC(n3nccc3NC(=O)C3CC3)CC2)cc1,i
COc1c(F)cccc1C(=O)N1CCc2onc(-c3ccccc3F)c2C1,i
Cc1ccc(Cl)cc1-n1nc(-c2c(C)nc3scc(CC(=O)NCC(C)C)n3c2=O)cc1C,22.4µM*
Cn1c(=O)c2c(n(C)c1=O)n(CC(=O)NC(C)(C)C)c(=O)n2C,i
COc1ccc(NC(=O)N2CCOC(c3ccc(Cl)cc3)C2)c(C)c1 (stereo not drawn),i
COc1cccc(C(C)N(C)Cc2nc(COc3ccccc3)no2)c1 (stereo not drawn),i
CN(C)C[C@@H]1CN(C2CCOCC2)C[C@H]1NC(=O)c1ccccc1C(F)(F)F,i
CCCN1CCN(CCNC(=O)Nc2cc(OC)cc(OC)c2)CC1,i
Cc1ccc(CN2C(=O)NC3(CCCN(C(=O)c4cc(Cl)ccc4F)C3)C2=O)cc1 (stereo not drawn),i

# High-throughput results from PubChem.
